In all, about 4,500 sequences were measured (“median log2 fold change of GCK-ALFA target abundance (FLAG IP / Myc IP barcode read proportion)”: median about 0.078, lowest 2% from about -0.6 on). This excerpt belongs to a sample that is enriched for the lowest values.
B1: GBRAP_137_3623 (protein)
chain: KKVKITFYEEDGVAIAEITADTSVDKEKVLEIVEEVAEKHGVKLVVALTEPDEPAVFYLVGTPEQVIAAVKELIKRLKEELGIEVELSSEGAEELVEEVK
B2: GBRAP_137_3622 (protein)
chain: KKVTITFYEEDGVAIAEITADTSVDKEKVLALVEEVAEEHGVQLVEALVEPDEPLVLYLVGTPEQVIAAVKDLIERLKSELGIEVVLESEGAEELVEEVK
B3: GBRAP_160_4497 (protein)
chain: SERKERAKERARELVEEAAEAIREEEGEGKEQIARAYAGDIALELLELGVVSEEQEEEVLRLAEEGFRRMVEASEKGEEELERAAEELKRRLEELIEEFA
B4: GBRAP_160_4123 (protein)
chain: KEKKRKTLLDSAKDVEETLKIIEDLSPEEAGTLAIVTLGQILLDNDELDDEFPEIEKLADEAIEKLRETAKTDPEKLKELSKELLEEIRELLLKKAEELK
B5: GBRAP_52_5921 (protein)
chain: SDEEARALAEAILEAALAGREDELRALIKRLVEEKSLEEIKRVIEELARLTAELGPEHYDLFADIMDLLLDAAEEAGRDVEEVDYAIAEAAGLLYDAEQA
B6: GBRAP_160_4321 (protein)
chain: SALMEELKKEIEEIAEEAKELIEGESPEQRRTIVKVALGEILLLAIENPEISDELEDKIAEIADAAEAELDANPDLSEEEVKELLEKAVKEILELIEKEE
B7: GBRAP_160_3995 (protein)
chain: SEKKKKLLEKIKEILEETYELMKGESPEERLAIARVAAGDILLELFESELVSDETEEKIDEVLDEFVATVEANPDMSDEELKELLEETLEKIEKIIEENS
B8: GBRAP_160_4762 (protein)
chain: KEELKKLKEEIEEIFKEHIELLKEVPKEKAVTVVEGAMGEVLMLAFSSEAVSDELEEKIGEIMDEAVERAKENKDAPVEVHIKILEEAREKILELIEEEI
B9: GBRAP_52_6056 (protein)
chain: MEARIEALARAIAAAIAAGDLDAALALLREAIATLTPEEIRRTLQLAARLVAGLGEEAHERFVELLDEAHELMIEAGISEEEADIIVGDAEAALARAVAA
B10: GBRAP_117_2594 (protein)
chain: SATLEEVRKRVEELVERIRKALEEMKTLSEEERKRLREELLEEATKEVKEMLKLTDAETVEEFFAEALADLSPEERVEAYIIFEEALADAEDELKEEEEA
B11: GBRAP_128_3594 (protein)
chain: SVEEVRAYVREALAAMKEADAETRREIADALMERLLTLSDEEQRAAFETIEELLPELSAEDLDILADALREHRPRFSPEGANLAADVEVEALNEREELEE
B12: GBRAP_80_6786 (protein)
chain: MEEEIEKLIEEIEKKNPEVAKIIKEIVELLKEIGVPLEIIKEIVEVFLDALSLPKETQLKIAKEVLEEAKELSEYKDEFSPEDIGRMVLAEALTLVELAK
B13: GBRAP_83_6928 (protein)
chain: KEKIVVAANDDNIDEAFEAAIDLQKNEGYEVDVEVIITKEGFPKLKKAFEKMAKAGWNGTLDILAVGATKEEVEKLKAELEAIAKKYGVNVKINVTQVEP
B14: GBRAP_160_4685 (protein)
chain: SEKVEEAEEFLEEEFAEVVELFDEVTREELAAFVRVAFGEIILELEELGLLTDEVAEVIDEEEERIVDAILNDPNITKEEFAALLEEAAEEIVEELEEEA
B15: GBRAP_184_5239 (protein)
chain: MVLERTIKAENEEELREKMKEVMEEAEKKGAKVRLLIEVEKLTREKAETLAEMIKEMAAKGLLELVGVVSSEPISEEIVDLLVEAADEAGVKLVIAEPEI
B16: GBRAP_52_6331 (protein)
chain: SHEEVEKMAEELYKAIVAGKEEEAKKLAEEMVETLSSEEILEAARIVAERVAKEGDEVKVRAAEVFEYLAELVEEKRGDERTAAEILGIYATTLYAAEQA
B17: GBRAP_11_2762 (protein)
chain: MKEKYERLAELAERAAELVDRLLAEGVDDAELLAELERLLRELREETKKIGDKALEKDVEIAEELFRALQADPANAEAYARELRAQLRVLAGQYLLLAEE
B18: GBRAP_35_5533 (protein)
chain: NSDEEIAEMLLNTMEALVDALPDVSPEQQLALARHLIRLAEDFLELKTKSAELIKRLIEVLERAIELIKKSSLPPEQQEELIRELEELRERAKELLKEVE
B19: GBRAP_128_3244 (protein)
chain: SQEELLEEAKKLVDEIVEADVEEAKELTKKLIELMKKLNKESREEVADYLIEKLKELSAEKLEAVADTLRENRPKLDDYTAALVAGVEIEALELALEQEE
B20: GBRAP_128_3242 (protein)
chain: SQEELLEEAKKLIEEIVKADVETAKKLTEKLIELLKKLNDEAREEVAEYLEKELEKLSAEKLEAVADTLRENRPKLDPYTAALVAGVEIDALELALEKEE
B21: GBRAP_184_5275 (protein)
chain: KVIHVDIVAETGEEAIKEVKKAAEKAKKEGAKLKINILLENSSVEETIKLFELLKKLKEEGIIEDAVVGIENEKTEEEIDTLLKAADEAGVKLVLAISDE
B22: GBRAP_80_6828 (protein)
chain: AEKELEAVIKELAEVDPEIAKLVEEAIEIAKELGVPLEVLLRFAKAILELAKVDKEKALELVKELLEELKKAKEEGNRDEAIALLYDAESEALLAVEELE
B23: GBRAP_52_6260 (protein)
chain: MRERLRALVEEILELVKAGRLEEARALATELAETFNEEELEIFIEEAAELARRSSKEEVEDLIRMAELVAEALEEAGRPEELVSLFEARVYGAIYETEKR
B24: GBRAP_160_4430 (protein)
chain: AEKLEKAKKEIDALFAEALEMMKGQTAEQRIVVLRVTEGEVKLELEELGLLTDEVDAVIDATFAAIIAHVAAHPDITDAELAALLDAAAATIKAELDKAA
B25: GBRAP_83_6937 (protein)
chain: KEKITVVANDDNIEKSFEIAEDLHKEEGYEVDIDVIITKESIEKLLKEVEKLFKKGVNADLHISLLGVTEEEAEELKKKLEEMAKKYGVNANITVEAIEL
B26: GBRAP_125_3134 (protein)
chain: GMAEDLEDLAIVARALGFSDDDVAEAVAIAAKHGFKGTLYAIMAALGYDEVADLVEKITEEEAIEVIREVAAEIRADPSLTPEEVVELIKKRLEEVIAKK
B27: GBRAP_125_3133 (protein)
chain: MTEEILEDLAIVARALGFSDDDVEEAVEIARKHGVKGTLYAIMLALGYEEVADLVEKITEEEAIEVLREVAARIREDPSLTPEEVVALIKELLKEKIAKK
B28: GBRAP_125_3132 (protein)
chain: HMEEILENLAIVAKALGLSDDDVEEAVKIAEKHGVKGTMYAILAALGYDEVADLVEKITEEEAIEVVKEVAEKIKKDPSLTPEEVVELIKKLLKEKIAAK
B29: GBRAP_52_5954 (protein)
chain: AAARIQAQVDRLAALVRAGDLDAARALARELAETLDEEELRAFAAAVAAAVAAAPADELDAAFRLAEIVADELEREGRDEELAGDLLAAAAAALYAKEQA

molecular target: GABARAP, O95166; experiment: median log2 fold change of GCK-ALFA target abundance (FLAG IP / Myc IP barcode read proportion) (log2 ratio); each designed protein is fused to an ALFA-tag nanobody in HEK293 cells to bring the named protein to FLAG-tagged glucokinase (GCK); Myc marks an untargeted standard; higher = target protein stabilised (more abundant); conditions: target protein: 3xFLAG-MCP-GCK-ALFA reporter; HEK293 landing pad (RPLP)
Sequence (O95166 whole entry, the tested form may be a part): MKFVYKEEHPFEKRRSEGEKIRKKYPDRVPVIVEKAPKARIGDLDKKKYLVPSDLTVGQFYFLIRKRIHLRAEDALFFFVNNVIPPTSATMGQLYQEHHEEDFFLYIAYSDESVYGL
In short: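 The readout is target abundance, the per-binder median log2 ratio of FLAG to Myc barcode read proportions. It came from HEK293 landing-pad cells carrying a recombined ALFA-nanobody-fused binder library, induced with 2 μg mL^−1 doxycycline and transfected with a plasmid for a FLAG-tagged target and a Myc-tagged standard. After 48 h, lysates were immunoprecipitated with anti-FLAG and anti-Myc, and circular RNA barcodes were reverse transcribed, amplified and sequenced. Each barcode needed a proportion of at least 10^−7 in both replicates and each binder at least 3 barcodes per replicate, a pseudocount of 10^−6 was added, and the replicates were pooled.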

In order of falling “median log2 fold change” value:
1. B16  0.372
2. B3  0.292
3. B25  0.224
4. B17  0.183
5. B15  0.163
6. B10  0.152
7. B4  0.128
8. B8  0.0708
9. B24  0.0561
10. B22  0.0224
11. B13  0.0213
12. B7  -0.00842
13. B12  -0.00858
14. B28  -0.0148
15. B6  -0.0253
16. B20  -0.0414
17. B23  -0.0461
18. B29  -0.0538
19. B11  -0.0656
20. B18  -0.115
21. B21  -0.234
22. B2  -0.288
23. B5  -0.394
24. B26  -0.575
25. B1  -0.628
26. B19  -0.658
27. B14  -0.679
28. B27  -0.744
29. B9  -0.851
